Experimental findings from PubChem BioAssay (NCATS) are described below.

In assay [1] the target is Glutathione peroxidase 1 (Homo sapiens) (UniProt P07203). Briefly: Primary qHTS Assay for Inhibitors of Recombinant Selenoprotein Glutathione Peroxidase 1 (GPX1) (AID 1845191). Also: nearly all actives have a fitted effect of over 65% in size. Also: potency is read from the fitted curve at half-maximal effect. As to activity, negative = inhibition: % is scaled to controls: 0 for no effect and ±100 for the full control effect. In outline:
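10 nM GPX1 + cpd, 30 min RT; start w/ 1 mM GSH, 0.5 mM cumene hydroperoxide, 0.5 mM NADPH, 100 nM GR, 0.01% BSA; buffer 50 mM Tris-HCl pH 7.5, 2 mM EDTA, 150 mM NaCl; Fl 340/450, 0 & 15 min.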
In general terms: In qHTS, concentration-response curves come from the screen itself.

Assay [2] addresses Phospholipid hydroperoxide glutathione peroxidase GPX4 (Homo sapiens) (UniProt P36969). Nature of the assay: Primary qHTS Assay for Inhibitors of Recombinant Selenoprotein Glutathione Peroxidase 4 (GPX4) (AID 1845192). Also: nearly all actives have a fitted effect of over 65% in size. Also: potency is read from the fitted curve at half-maximal effect. As to activity change, negative = inhibition: series mostly up to about 50 µM; % is scaled to controls: 0 for no effect and ±100 for the full control effect. In outline: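 NADPH consumption, followed by fluorescence at 340/450 nm between 0 and 15 min, reports GPX4 activity via coupled glutathione reductase (100 nM). Enzyme 200 nM was pre-exposed to compound 30 min; 0.5 mM cumene hydroperoxide and 1 mM GSH served as substrates.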

Assay [3] deals with Luciferin 4-monooxygenase (Photinus pyralis) (UniProt P08659). Briefly: Primary firefly luciferase (FLuc) qHTS assay for identification of artifact compounds. (AID 1845220). Also: nearly all actives have a fitted effect of over 60% in size.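 As to activity change, negative = inhibition: series mostly up to about 54 µM; plate controls were DMSO vehicle for no effect and no enzyme for full effect.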 In outline:
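Cell-free, 1536-well qHTS. Buffer pH 7.6 with 0.01% Tween-20 and 0.05% BSA; 10 uM D-luciferin, 10 uM ATP; 10 nM P. pyralis luciferase; luminescence after 5 min.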

In assay [4] the test system is Nanoluciferase (engineered Oplophorus gracilirostris luciferase). Nature of the assay: Primary Nanoluciferase (NLuc) qHTS assay for identification of artifact compounds. (AID 1845222).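 Also: series mostly up to about 54 µM; 0% = DMSO and -100% = no enzyme.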 In short, it runs like this:
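Compounds are pinned into diluted (1:55) conditioned medium of NLuc-expressing S16 cells and held 15 min at room temperature protected from light. Nano-Glo substrate follows, and luminescence is read 5 min later.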

Assay [5] can be described thus: Primary redox qHTS assay for identification of artifact compounds. (AID 1845223).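 Also: 0% = DMSO and 100% = reference compound.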 In outline: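 Amplex Red (25 uM) and HRP (250 mU/mL) in HBSS, with compounds for 15 min, then 250 uM DTT for 30 min, room temperature, dark. Fluorescence 525/598 nm read; normalized to DMSO and 10 uM DA3003; Hill fit.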

Values joined by “and” are separate entries in the source; they are usually repeats but may differ in a detail not shown here. Equal entries are not always repeated. Inconclusive results are not listed. A structure can be active in one record and inactive in another. Active and inactive are the calls of the source. Calls follow the shape of the dose curve; as a rule, active = well fitted curve in the direction sought with a large enough effect; inconclusive = small, poorly fitted or top-dose-only effect, or another doubt; inactive = no such curve, though single readings can be large; an effect the other way counts as inactive or inconclusive. *1 amine or outer side, *2 acyl side, *3 side chain or, on linkers, in order; H or OH if unused. Where a SMILES comes first, the peptide text is derived from it. Bridges are numbered along the chain shown (N, C = ends). [ ]: non-standard residue; d: D form. The star is where a group is joined. ξ: configuration not given here. ξhTyr(3S-OH,4S-OH,3'-OSO3H) = NC(C(=O)O)[C@H](O)[C@@H](O)c1ccc(O)c(OS(=O)(=O)O)c1; Orn(4R-OH,5R-OH) = O=C([C@H](C[C@@H](O)[C@@H](O)N[*:3])N[*:1])[*:2]; X2 = CCCCCOc1ccc(-c2cc(-c3ccc(C(=O)*)cc3)no2)cc1; X3 = C[C@H]1CN([*:1])C(C(=O)[*:2])[C@H]1O; ξGln(3R-OH) = NC(=O)C[C@@H](O)C(N)C(=O)O; ξPro(4R-OH) = O=C(O)C1C[C@@H](O)CN1; ξThr(3R) = C[C@@H](O)C(N)C(=O)O

Phospholipid hydroperoxide glutathione peroxidase GPX4 (Homo sapiens), sequence (P36969 whole entry, looked up): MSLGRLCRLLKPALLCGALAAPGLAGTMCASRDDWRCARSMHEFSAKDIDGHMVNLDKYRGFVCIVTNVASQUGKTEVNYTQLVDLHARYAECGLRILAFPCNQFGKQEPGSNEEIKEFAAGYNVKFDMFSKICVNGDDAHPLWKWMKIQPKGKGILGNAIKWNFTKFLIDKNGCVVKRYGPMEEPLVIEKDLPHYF
Glutathione peroxidase 1 (Homo sapiens), sequence (P07203 whole entry, looked up): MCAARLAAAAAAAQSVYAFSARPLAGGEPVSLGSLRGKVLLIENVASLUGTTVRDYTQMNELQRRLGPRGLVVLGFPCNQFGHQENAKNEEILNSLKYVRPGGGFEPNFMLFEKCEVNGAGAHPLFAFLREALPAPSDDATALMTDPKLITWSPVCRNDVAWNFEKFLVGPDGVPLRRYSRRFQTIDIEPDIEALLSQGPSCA

Regarding `CC1=CC2=C(C)C(=O)C(C)(O)C(O)C2CO1` (configuration not stated), the Potency entry in assay [1], in assay [2], in assay [3] and in assay [4] was “inactive” throughout.

For the compound `C/C(=C\C(=O)C[C@@]12C(=O)O[C@]3(C)CC[C@H]1C[C@H]23)C(N)=O`, the Potency result in assay [1], in assay [2], in assay [3] and in assay [4] was “inactive” in each case.

For `CC1=C[C@@H]2[C@H]3[C@@H]4O[C@@](C)(CC[C@H]4O)[C@H]3CC(=O)[C@]23C(=O)N[C@@H](CC(C)C)[C@@H]3[C@@H]1C`, the Potency result in assay [1], in assay [2], in assay [3] and in assay [4] was “inactive” throughout.

Regarding `CC1CC2(O)OC(=O)C3=C2C(CCC3)[C@@]12C[C@@H](c1ccoc1)OC2=O` (some centres not stated), the Potency result in assay [1], in assay [2], in assay [3] and in assay [4] was “inactive” in each case.

For `COC(=O)C1=CO[C@@H](O[C@@H]2O[C@H](CO)[C@@H](O)[C@H](O)[C@H]2O)[C@@H]2[C@@H](C)[C@@H](OC(=O)/C=C/c3ccccc3)[C@@H](O)[C@H]12`, the Potency entry in assay [1], in assay [2], in assay [3] and in assay [4] was “inactive” in each case.

As for `CCC/C=C/C=C/C1CC(O)C(O)C(=O)C1CO` (configuration not stated), the Potency entry in assay [1], in assay [2], in assay [3] and in assay [4] was “inactive” each time.

On to `O=C(O)CC/C=C\C[C@H]1CO[C@@H](c2ccccc2Cl)O[C@H]1c1ccccc1O`, for which the Potency result in assay [1], in assay [2], in assay [3] and in assay [4] was “inactive” in each case.

For `CC/C=C\[C@H](O)[C@H](O)C1=C(C)C(=O)[C@]2(O1)C(=O)N[C@@](O)(C(=O)c1ccccc1)[C@@H]2O`, the Potency entry in assay [1], in assay [2], in assay [3] and in assay [4] was “inactive” throughout.

For the compound `COc1cc(C(=O)OCC2=CCC3C(C(=O)O)=COC(O[C@@H]4O[C@H](CO)[C@@H](O)[C@H](O)[C@H]4O)C23)ccc1O` (some centres not stated), the Potency result in assay [1], in assay [2], in assay [3] and in assay [4] was “inactive” throughout.

For `CCCCOc1nc(N)c2c(n1)N(Cc1cccc(CN3CCCC3)c1)CC(=O)N2`, the Potency entry in assay [1], in assay [2], in assay [3] and in assay [4] was “inactive” each time.

Regarding `CCCCNc1nc(N)c2[nH]c(=O)n(Cc3ccc(OCCN(C)C)nc3)c2n1`, the Potency result in assay [1], in assay [2], in assay [3] and in assay [4] was “inactive” in each case.

Turning to `C/C=C(\C)C1C(C)=CC2CCC(OS(=O)(=O)O)C(C)C2C1/C=C/C=C/C(=O)O` (configuration not stated), the Potency entry in assay [1], in assay [2], in assay [3] and in assay [4] was “inactive” each time.

On to `CC1OC(OC2C(OC3C(O[C@H]4CC[C@@]5(C)C(CC[C@]6(C)C5C(=O)CC5=C7CC(C)(C)CC(O)[C@]7(C)CC[C@]56C)C4(C)C)OC(C(=O)O)C(O)C3O)OCC(O)C2O)C(O)C(O)C1O` (some centres not stated), for which the Potency entry in assay [1] and in assay [2] was “inactive” throughout. For the same compound, the activity change, negative = inhibition in assay [3] is 0.49% [at 11.6 µM] (inactive). Further, the activity, negative = inhibition in assay [4] was -10.9% [at 11.6 µM] (inactive).

For the compound `CC(=O)OC1CC(=O)C2(C)C3CC4=C(OC(C)CC4=O)OC3(C)CCC2C1(C)C` (configuration not stated), the Potency result in assay [1], in assay [2], in assay [3] and in assay [4] was “inactive” throughout.

`COc1c2c(c(C)c3c1C(=O)OC3)OC1(C)CC(O)C34OC(OC)(CCC3(C)C1C2)OC4(C)CO` (configuration not stated): the Potency result in assay [1], in assay [2], in assay [3] and in assay [4] was “inactive” each time.

Consider `COC(=O)[C@H](c1ccccc1Cl)N1CCC2SC(=O)C=C2C1` (some centres not stated), for which, in assay [1], the Potency is 8.06 µM (active). Further, the Potency entry in assay [2], in assay [3] and in assay [4] was “inactive” in each case.

For `C=C[C@H]1[C@H](O[C@@H]2O[C@H](CO)[C@@H](O)[C@H](O)[C@H]2O)OC=C(C(=O)OC)[C@H]1CC=O`, the Potency entry in assay [1], in assay [2], in assay [3] and in assay [4] was “inactive” in each case.

Consider `C=C1CCC2(C(=O)OC3OC(CO)C(O)C(O)C3O)CCC3(C)C(=CCC4C5(C)CCC(OC6OC(CO)C(OC7OC(C)C(O)C(O)C7O)C(OC7OCC(O)C(O)C7O)C6O)C(C)(C)C5CCC43C)C2C1` (configuration not stated), for which the Potency entry in assay [1] and in assay [2] was “inactive” in each case. The activity change, negative = inhibition in assay [3] was 3.5% [at 11.6 µM] (inactive). Besides, the activity, negative = inhibition in assay [4] is 0.389% [at 11.6 µM] (inactive).

With `CC1=CC(=O)CC(C)(C)C1/C=C/C(C)OC1OC(COC2OCC(O)C(O)C2O)C(O)C(O)C1O` (configuration not stated), the Potency result in assay [1], in assay [2], in assay [3] and in assay [4] was “inactive” in each case.

`CCCCCOc1ccc(-c2cc(-c3ccc(C(=O)N[C@H]4C[C@@H](O)[C@@H](O)NC(=O)C5[C@@H](O)[C@@H](C)CN5C(=O)C([C@H](O)CC(N)=O)NC(=O)C([C@H](O)[C@@H](O)c5ccc(O)c(OS(=O)(=O)O)c5)NC(=O)C5C[C@@H](O)CN5C(=O)C([C@@H](C)O)NC4=O)cc3)no2)cc1` (stereo partly drawn) (X2-[Orn(4R-OH,5R-OH)][ξThr(3R)][ξPro(4R-OH)][ξhTyr(3S-OH,4S-OH,3'-OSO3H)][ξGln(3R-OH)][X3]; lactam 1-C): the Potency entry in assay [1], in assay [3] and in assay [4] was “inactive” each time. Further, the Potency entry in assay [2] was “inactive and 2 µM (active)”.

Consider `OC[C@@]1(O)CO[C@H](OC[C@H]2O[C@@H](OC(CCCCc3ccc(O)cc3)CCc3ccc(O)cc3)[C@H](O[C@H]3OC[C@](O)(CO)[C@H]3O)[C@@H](O)[C@@H]2O)[C@@H]1O` (some centres not stated), for which the Potency entry in assay [1], in assay [2], in assay [3] and in assay [4] was “inactive” in each case.

With `CC1=CC2=C(C)C(=O)[C@](C)(O)[C@H](O)C2=CO1`, the Potency entry in assay [1], in assay [2], in assay [3], in assay [4] and in assay [5] was “inactive” throughout.

As to `O=C(O)c1cc(C(F)(F)F)ccc1N1CC[C@H](OCc2ccccn2)C1`, the Potency result in assay [1], in assay [2], in assay [3], in assay [4] and in assay [5] was “inactive” in each case.

Regarding `COc1c2c(c(C)c3c1C(=O)OC3)OC1(C)CC(O)C34OC(OC)(CC(O)C3(C)C1C2)OC4(C)C` (configuration not stated), the Potency result in assay [1], in assay [2], in assay [3] and in assay [4] was “inactive” in each case.

`C/C=C/C=C/C(O)=C1/C(=O)[C@]2(C)C3/C(=C(O)/C=C/C=C/C)C(=O)C4(C)C1[C@]1(C)O[C@@]4(O)[C@@]3(C)O[C@@]12O`: the Potency entry in assay [1], in assay [2], in assay [3], in assay [4] and in assay [5] was “inactive” each time.

In the case of `CC1CC=C2C1CC1(O)C(=O)CC2(C)C1(C)CO` (configuration not stated), the Potency entry in assay [1], in assay [2], in assay [3] and in assay [4] was “inactive” throughout.

`CC/C=C/C(O)C(O)C1=C(C)C(=O)C2(O1)C(=O)NC(OC)(C(=O)c1ccccc1)C2O` (configuration not stated): the Potency entry in assay [1], in assay [2], in assay [3], in assay [4] and in assay [5] was “inactive” throughout.

Regarding `CC(=O)OC1C(C)C2C(OC3OC(CO)C(O)C(O)C3O)OC=C(C(=O)O)C2C1OC(=O)c1ccccc1` (configuration not stated), the Potency result in assay [1], in assay [2], in assay [3], in assay [4] and in assay [5] was “inactive” throughout.
